FLuc counter – qHTS profiling assay for firefly luciferase inhibitor/activator using purifed enzyme and Km concentrations of substrates (counterscreen for miR-21 project); Luciferin 4-monooxygenase (Photinus pyralis), P08659; purified FLuc, Km substrates, luminescence inhibition; Potency, µM (titrated, usually from 57.5 µM), actives largely listed as inhibitors; 6.9% of 360,000 active; AID 588342, 2011; also: nearly all actives have a fitted effect of over 55% in size
Target sequence (P08659 whole entry, looked up): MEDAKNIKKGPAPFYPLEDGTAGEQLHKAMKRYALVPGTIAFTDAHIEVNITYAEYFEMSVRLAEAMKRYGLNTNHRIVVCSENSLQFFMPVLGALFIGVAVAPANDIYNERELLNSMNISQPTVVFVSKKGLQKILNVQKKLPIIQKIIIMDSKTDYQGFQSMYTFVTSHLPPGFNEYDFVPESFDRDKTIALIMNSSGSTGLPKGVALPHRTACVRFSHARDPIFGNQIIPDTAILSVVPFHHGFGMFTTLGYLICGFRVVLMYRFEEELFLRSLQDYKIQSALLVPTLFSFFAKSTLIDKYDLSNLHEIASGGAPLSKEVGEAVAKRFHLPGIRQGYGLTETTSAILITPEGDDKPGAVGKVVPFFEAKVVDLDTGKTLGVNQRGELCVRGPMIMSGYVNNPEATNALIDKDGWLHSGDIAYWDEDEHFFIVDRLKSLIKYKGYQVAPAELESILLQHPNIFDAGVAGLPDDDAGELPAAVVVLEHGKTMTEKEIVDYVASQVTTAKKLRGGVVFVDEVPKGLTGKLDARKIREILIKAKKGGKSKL
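Purified P. pyralis luciferase, 10 nM final, with Km-level 10 uM D-luciferin and 10 uM ATP in 50 mM Tris acetate pH 7.5, 10 mM Mg acetate, 0.01% Tween-20, 0.05% BSA; 6-point qHTS titration about 60 µM downward; luminescence read.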
NPC1 promoter act – qHTS Assay for NPC1 Promoter Activators; Huh7 NPC1 promoter luciferase reporter, 24 h; Potency, µM (top dose mostly 9.22 µM), actives largely listed as activators; 2.4% of 320,000 active; also: nearly all actives have a fitted effect of over 60% in size
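Readout is luciferase luminescence, reflecting NPC1 promoter activation in stably transfected Huh7 cells after 24 h compound exposure at 37 °C in reduced-serum medium with 10% FBS.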
ELG1 genotoxic – qHTS screen for small molecules that induce genotoxicity in human embryonic kidney (HEK293T) cells expressing luciferase-tagged ELG1 | HEK293T ELG1-luciferase reporter, luminescence, 16 h | Potency, µM (titrated, usually from 46 µM), most hits filed as activators | 1.3% of 330,000 active; also: nearly all actives have a fitted effect of over 60% in size
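Luminescence read-out: rising ELG1-luciferase signal, reflecting elevated ELG1 protein under genetic stress, flags genotoxic compounds. Cells were treated for 16 hr at 37 °C before ONE-Glo detection.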
uPA generation – qHTS for Inhibitors of Cell Surface uPA Generation. cell surface uPA generation assay, qHTS. Potency, µM (doses to about 38.3 µM), hits mostly inhibitors. 0.31% of 330,000 active. AID 540303, 2011; active = well fitted inhibition curve with a large enough effect; inconclusive = small, poorly fitted or top-dose-only effect; inactive = no such curve, though single readings can be large or run the other way; tested in mouse RAW 264.7 cells; also: nearly all actives have a fitted effect of over 55% in size
Rab9 promoter act – qHTS Assay for Rab9 Promoter Activators. Huh7 Rab9 promoter-luciferase reporter, luminescence, 24 h. Potency, µM (highest dose often 9.22 µM), most hits filed as activators. 2.8% of 320,000 active; also: nearly all actives have a fitted effect of over 60% in size
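Promoter activation is measured as luciferase luminescence in Huh7 cells stably transfected with a Rab9 promoter–luciferase construct, following 24 h compound exposure at 37 °C and 10 min reagent incubation at ambient temperature.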
SMN2 splice up – qHTS Assay for Enhancers of SMN2 Splice Variant Expression | HEK293 SMN2-luciferase splicing reporter, luminescence, 30-36 h | Potency, µM (series often up to 46.1 µM), hits mostly activators | 2.8% of 210,000 active | AID 1458, 2008; also: nearly all actives have a fitted effect of over 55% in size
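HEK293 cells carry an SMN2 minigene-luciferase reporter in which exon 7 inclusion puts luciferase in frame. Cells were seeded at 2000 cells/well, attached for 10-12 hours, then exposed to compounds for 30-36 hours at 37C before ONE-Glo luminescence.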
Of the large screens only hits and unclear results are named; the others gave an inactive call. A selection: hits, their analogues and other compounds. The true share with any hit is near 7.3%. Unless noted, calls follow the shape of the dose curve; as a rule, active = well fitted curve in the direction sought with a large enough effect; inconclusive = small, poorly fitted or top-dose-only effect, or another doubt; inactive = no such curve, though single readings can be large; an effect the other way counts as inactive or inconclusive.

Cc1ccc2cccc(NC(=O)c3ccc(-c4cccc(Cl)c4)o3)c2n1	none (no result: NPC1 promoter act, ELG1 genotoxic, uPA generation, Rab9 promoter act)
O=C(OCC(=O)N1CCN(c2ccccc2)CC1)c1ccccc1[N+](=O)[O-]	FLuc counter 6.7µM, NPC1 promoter act 3.5µM, ELG1 genotoxic 5.2µM, Rab9 promoter act 3.2µM (no result: SMN2 splice up)
Clc1cccc2sc(N3CCCCC3)nc12	FLuc counter 23.9µM, ELG1 genotoxic 23.1µM, Rab9 promoter act inconclusive, SMN2 splice up inconclusive
Cc1cccc2nc(COc3ccc(Cl)c4cccnc34)cn12	FLuc counter 12µM, ELG1 genotoxic inconclusive, Rab9 promoter act inconclusive, SMN2 splice up inconclusive
CCCCN(C)Cc1c(O)ccc2c(=O)c(-c3ccccc3OC)coc12	none (no result: SMN2 splice up)
COc1ccc(CN2C(=O)c3cccnc3C2=O)cc1S(=O)(=O)NC1CCCCC1	none (no result: SMN2 splice up)
Cc1nc2c3ccccc3nc(NNC(=O)CCC(=O)O)n2n1	none (no result: NPC1 promoter act, ELG1 genotoxic, uPA generation, Rab9 promoter act)
Oc1ccc(-c2csc(Nc3ccccn3)n2)cc1O	FLuc counter 9.5µM, NPC1 promoter act inconclusive, ELG1 genotoxic 3.7µM, uPA generation 4µM (no result: SMN2 splice up)
CCc1ccc(NC(=O)c2ccccc2Br)cc1	FLuc counter 10.7µM, NPC1 promoter act 1.41µM, Rab9 promoter act 2µM, SMN2 splice up 12.6µM
CCc1cc2c(SCC(=O)c3cccs3)ncnc2s1	ELG1 genotoxic 23µM, SMN2 splice up inconclusive
Cc1ccc2nc(-c3ccc(N4C(=O)CC(N5CCC(C(N)=O)CC5)C4=O)cc3)sc2c1 (configuration not stated)	FLuc counter 2.7µM, ELG1 genotoxic inconclusive (no result: uPA generation)
CC(=O)Nc1ccc(S(=O)(=O)N2CCC(C(=O)NCc3cccnc3)CC2)cc1	none (no result: SMN2 splice up)
CC(C)c1ccc(NC(=O)Cn2c(=O)n(CCc3ccccc3)c(=O)c3ccccc32)cc1	none (no result: NPC1 promoter act, ELG1 genotoxic, uPA generation, Rab9 promoter act)
O=C(NCCc1nc2ccccc2n1CCOc1ccc(Cl)cc1)C1CCCCC1	none (no result: NPC1 promoter act, ELG1 genotoxic, uPA generation, Rab9 promoter act)
C=C(C)Cn1c(SCC(=O)Nc2cccc(Cl)c2)nc2sc3c(c2c1=O)CCCC3	none (no result: NPC1 promoter act, ELG1 genotoxic, uPA generation, Rab9 promoter act)
CCC(=O)N1CCc2cc(Br)cc(S(=O)(=O)NCCc3ccccc3)c21	none (no result: NPC1 promoter act, ELG1 genotoxic, uPA generation, Rab9 promoter act)
CCOC(=O)c1c(-c2cccs2)csc1NC(=O)CC(C)C	none
Cc1cccc(-c2nc(SCCCOc3cc(C)c(Cl)c(C)c3)n3[nH]c(=O)cc3n2)c1	none (no result: NPC1 promoter act, ELG1 genotoxic, uPA generation, Rab9 promoter act, SMN2 splice up)
NS(=O)(=O)c1ccc2nc(NC(=O)Nc3ccccc3F)sc2c1	FLuc counter 1.3µM, NPC1 promoter act 0.5µM, ELG1 genotoxic 3.3µM, Rab9 promoter act 0.4µM (no result: SMN2 splice up)
Cc1cc(C)c2sc(N(Cc3cccnc3)C(=O)CCS(=O)(=O)c3ccccc3)nc2c1	none (no result: NPC1 promoter act, ELG1 genotoxic, uPA generation, Rab9 promoter act, SMN2 splice up)
CCN(CC)c1ccc(NC(=O)CCCN2C(=O)C(c3ccccc3)Oc3cccnc32)c(C)c1 (configuration not stated)	none (no result: NPC1 promoter act, ELG1 genotoxic, uPA generation, Rab9 promoter act, SMN2 splice up)
Cc1cc(OC(C)C(=O)N2CCC(c3nc4ccccc4o3)CC2)ccc1Cl (configuration not stated)	none (no result: NPC1 promoter act, ELG1 genotoxic, uPA generation, Rab9 promoter act, SMN2 splice up)
O=C(NCc1cccc(Cl)c1)C1CCN(c2nn3cc(-c4ccc(F)cc4)nc3s2)CC1	none (no result: NPC1 promoter act, ELG1 genotoxic, uPA generation, Rab9 promoter act, SMN2 splice up)
CC(=CC(=O)c1ccccc1)c1ccccc1	none (no result: FLuc counter, NPC1 promoter act, ELG1 genotoxic, Rab9 promoter act, SMN2 splice up)
c1ccc2nc(SCc3cn4ccccc4n3)cnc2c1	FLuc counter inconclusive, NPC1 promoter act inconclusive, uPA generation inconclusive, Rab9 promoter act inconclusive, SMN2 splice up inconclusive
O=C(Nc1ccc2nc(-c3ccccc3)oc2c1)c1ccco1	FLuc counter 21µM, NPC1 promoter act inconclusive, ELG1 genotoxic inconclusive, Rab9 promoter act 3.2µM, SMN2 splice up inconclusive
CC(=O)N1c2ccccc2C(=O)C1N(C)c1ccc(C)cc1 (configuration not stated)	none (no result: SMN2 splice up)
Cc1c(Cl)sn(-c2ccc(Cl)cc2)c1=O	FLuc counter 8.5µM
Cc1cc(N2CCN(C(=O)c3ccco3)CC2)n2ncc(-c3ccccc3)c2n1	FLuc counter 12µM, NPC1 promoter act inconclusive, Rab9 promoter act 3.5µM
CCS(=O)(=O)c1ccccc1C(=O)Nc1ccc(-c2nc3ccccc3s2)cc1	FLuc counter 9.53µM (no result: NPC1 promoter act, ELG1 genotoxic, uPA generation, Rab9 promoter act, SMN2 splice up)
CC(=O)Nc1ccc(/C=C/c2noc(-c3ccccc3O)n2)cc1	FLuc counter inconclusive, NPC1 promoter act inconclusive, Rab9 promoter act inconclusive
Cc1cc(C)nc(SC(C)CNS(=O)(=O)c2ccccc2)n1 (configuration not stated)	none
CCN(CC)C(=O)CSC(=Nc1ccccc1F)NC#N	NPC1 promoter act inconclusive, ELG1 genotoxic inconclusive, Rab9 promoter act 3.98µM, SMN2 splice up 14.1µM

High-throughput results from PubChem BioAssay.
